{"source": "the supplement of paper PMC12532568", "note": "Counter-ions that a name gives are not always drawn."}
{"tested_on": "Danio rerio larvae Tg(actc1b:ZsGreen-LC3), 3 dpf", "assay": "LC3 puncta relative area vs vehicle, without NH4Cl (log2 fold change); higher = more autophagosomes", "conditions": "10 µM; treatment time 16 h; NH4Cl: none", "method": "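Transgenic Tg(actc1b:ZsGreen-map1lc3) zebrafish larvae (2 dpf) were treated for 16 h with Tocris library compounds at 10 µM (n = 12 larvae per compound). Skeletal-muscle LC3 puncta area relative to body area was measured by high-content confocal imaging before and after 4 h of 100 mM NH4Cl (autophagic flux), normalised to vehicle (DMSO), and reported as log2 fold change.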"}
{"compound": "c1ccc2c(c1)OCC(C1=NCCN1)O2", "note": "(stereo not given) [Idazoxan hydrochloride]", "LC3 puncta (log2)": 0.411}
{"compound": "OC1CCCCC1N1CCC(c2ccccc2)CC1", "note": "(stereo not given) [(?)-Vesamicol hydrochloride]", "LC3 puncta (log2)": 0.548}
{"compound": "Cc1nc(N)sc1CCN", "note": "[Amthamine dihydrobromide]", "LC3 puncta (log2)": 0.0368}
{"compound": "c1ccc(CCCN2CCN(CCOC(c3ccccc3)c3ccccc3)CC2)cc1", "LC3 puncta (log2)": 0.0674}
{"compound": "S=C(NC1CCCCC1)N1CCC(c2cnc[nH]2)CC1", "note": "[Thioperamide]", "LC3 puncta (log2)": 0.0474}
{"compound": "CCC(Oc1ccc(Cl)cc1)C(=O)OC1C[C@H]2CC[C@@H](C1)N2C", "note": "(stereo not given in full) [SM-21 maleate]", "LC3 puncta (log2)": 0.226}
{"compound": "Cc1onc(O)c1CC(N)C(=O)O", "note": "(racemic)", "LC3 puncta (log2)": -0.391}
{"compound": "COC(=O)[C@@H](N)CCCNC(=N)N[N+](=O)[O-]", "note": "[L-NAME hydrochloride]", "LC3 puncta (log2)": -0.0167}
{"compound": "CN(C(=O)Cc1ccccc1)C(CN1CCCC1)c1ccccc1", "note": "(stereo not given) [N-MPPP Hydrochloride]", "LC3 puncta (log2)": 0.385}
{"compound": "C=C(C)[C@H]1CN[C@H](C(=O)O)[C@H]1CC(=O)O", "note": "[Kainic acid]", "LC3 puncta (log2)": 0.377}
{"compound": "CC(C(=O)OC1CC2CCC(C1)N2C)c1ccc(Br)cc1", "note": "(stereo not given) [PG-9 maleate]", "LC3 puncta (log2)": 0.116}
{"compound": "Cc1onc(O)c1C[C@H](N)C(=O)O", "LC3 puncta (log2)": 0.235}
{"compound": "CCCN(CCC)C1CCc2cccc(O)c2C1", "note": "(stereo not given) [8-Hydroxy-DPAT hydrobromide]", "LC3 puncta (log2)": 0.14}
{"compound": "Cc1[nH]c2ccc(O)cc2c1CCN", "note": "[2-Methyl-5-hydroxytryptamine hydrochloride]", "LC3 puncta (log2)": -0.132}
{"compound": "C=CCN1CC[C@]23c4c5ccc(O)c4O[C@H]2C(=O)CC[C@@]3(O)[C@H]1C5", "note": "[Naloxone hydrochloride]", "LC3 puncta (log2)": 0.085}
{"compound": "O=C(O)/C=C/CO", "note": "[trans-4-Hydroxycrotonic acid]", "LC3 puncta (log2)": -0.0373}
{"compound": "CC(N)Cc1cnc[nH]1", "note": "(stereo not given)", "LC3 puncta (log2)": 0.372}
{"compound": "COc1ccc(C(=O)N2CCCC2=O)cc1", "note": "[Aniracetam]", "LC3 puncta (log2)": 0.228}
{"compound": "COc1ccc(CNC(=O)/C=C/c2ccc3[nH]cc(CCN(C)C)c3c2)cc1", "LC3 puncta (log2)": -0.124}
{"compound": "CCCCCCC[n+]1ccc(-c2cc[n+](CCCCCCC)cc2)cc1", "note": "[DHBP dibromide]", "LC3 puncta (log2)": 0.00945}
{"compound": "CCCN(C/C=C/I)C1CCc2ccc(O)cc2C1", "note": "(stereo not given) [7-Hydroxy-PIPAT maleate]", "LC3 puncta (log2)": -0.263}
{"compound": "CS(=O)(=O)Nc1ccc(Cc2noc(-c3ccc4[nH]cc(CCN)c4c3)n2)cc1", "LC3 puncta (log2)": 0.431}
{"compound": "O=c1[nH]oc2c1CCNC2", "note": "[THIP hydrochloride]", "LC3 puncta (log2)": 0.233}
{"compound": "O=C(Cc1ccc(Cl)c(Cl)c1)N1CCCCC1CN1CCCC1", "note": "(stereo not given)", "LC3 puncta (log2)": 0.372}
{"compound": "c1ccc2nc(N3CCNCC3)ccc2c1", "note": "[Quipazine dimaleate]", "LC3 puncta (log2)": 0.115}
{"compound": "c1ccc(C2CNCc3ccccc32)cc1", "note": "(stereo not given) [4-Phenyl-1,2,3,4-tetrahydroisoquinoline hydrochloride]", "LC3 puncta (log2)": 0.365}
{"compound": "Cn1cnc(CCN)c1", "note": "[N?-Methylhistamine dihydrochloride]", "LC3 puncta (log2)": 0.287}
{"compound": "N=C(NCc1ccc(Cl)cc1)SCCCc1c[nH]cn1", "note": "[Clobenpropit dihydrobromide]", "LC3 puncta (log2)": 0.454}
{"compound": "NCC(CS(=O)(=O)O)c1ccc(Cl)cc1", "note": "(stereo not given) [Saclofen]", "LC3 puncta (log2)": -0.022}
{"compound": "N[C@@]1(C(=O)O)CC[C@@H](C(=O)O)C1", "LC3 puncta (log2)": 0.259}
{"compound": "C=CCN1C[C@H](C)N([C@H](c2ccc(C(=O)N(CC)CC)cc2)c2cccc(OC)c2)C[C@H]1C", "LC3 puncta (log2)": 0.784}
{"compound": "O=C(O)Cc1cccnc1C(=O)O", "note": "[Homoquinolinic acid]", "LC3 puncta (log2)": -0.131}
{"compound": "Fc1ccc(C(OCCN2CCN(C/C=C/c3ccccc3)CC2)c2ccc(F)cc2)cc1", "LC3 puncta (log2)": 0.527}
{"compound": "c1ccc(CC(c2ccccc2)N2CCCCC2)cc1", "note": "(stereo not given) [(?)-1-(1,2-Diphenylethyl)piperidine maleate]", "LC3 puncta (log2)": 0.167}
{"compound": "CO[C@]12C[C@@H](COC(=O)c3cncc(Br)c3)CN(C)[C@@H]1Cc1cn(C)c3cccc2c13", "note": "[Nicergoline]", "LC3 puncta (log2)": 0.51}
{"compound": "Cc1cc(C)cc(C(=O)OC2C[C@H]3CC[C@@H](C2)N3C)c1", "note": "(stereo not given in full) [Tropanyl-3,5-dimethylbenzoate]", "LC3 puncta (log2)": 0.0365}
{"compound": "CCCN(CCC)C1CCc2ccc(O)cc2C1", "note": "(stereo not given) [7-Hydroxy-DPAT hydrobromide]", "LC3 puncta (log2)": -0.0217}
{"compound": "CCCN(CCC)[C@@H]1CCc2c(OC)cccc2[C@@H]1C", "note": "[(+)-UH 232 maleate]", "LC3 puncta (log2)": 0.36}
{"compound": "Clc1cccc(SC2CCNCC2)n1", "note": "[Anpirtoline hydrochloride]", "LC3 puncta (log2)": 0.143}
{"compound": "S=C=Nc1cccc(C2(N3CCCCC3)CCCCC2)c1", "note": "[Metaphit]", "LC3 puncta (log2)": 0.663}
